# Data from PubChem BioAssay (Tox21).
# Results filed as inconclusive are left out. Activity calls are given as the source filed them. Calls follow the shape of the dose curve; as a rule, active = well fitted cell-killing curve with a large enough effect in the repeat runs; inconclusive = weak or mixed curves, or effect the other way; inactive = no such curve, though single readings can be large or run the other way.
# Assay: qHTS assay for identifying genotoxic compounds that show differential cytotoxicity against isogenic chicken DT40 cell lines with known DNA damage response pathways - wild type cell line (AID 743012); also: nearly all actives have a fitted effect of over 60% in size
# Settings: DT40 wild type chicken cells viability, CellTiter-Glo, 40 h; series mostly up to 68.4 µM; activity change, negative = cytotoxicity: at the top concentration
# Excerpt: U.S. Tox21 Program National Center for Advancing Translational Sciences [NCATS] NIH Chemical Genomics Center [NCGC] U.S. Environmental Protection Agency [EPA] National Institutes of Environmental Health Sciences [NIEHS] National Toxicology Program [NTP] U.S. Food and Drug Administration [FDA] Tox21 Assay Overview: DNA repair pathways play a critical role in cellular homeostasis by repairing DNA damage induced by endogenous processes and xenobiotics. Isogenic chicken DT40 cell lines deficient in different DNA repair pathways can be used to identify genotoxic compounds and aid in characterizing the nature of the DNA damage induced. Two DNA repair-deficient cell lines with disrupted genes, Rad54/Ku70 or Rev3, were used to screen the Tox21 10K compound library. Possible genotoxicity was based on the presence of a significant increase in cytotoxicity in one or more of the DNA repair-deficient cell lines compared to that observed in the parental DNA repair-proficient cell line. CellTiter Glo viability assay (Promega, Madison, WI) was used to measure cell viability in these cells after compound treatment. This assay includes the data from the wild type cell line.
# Tox21 Assay Protocol Summary: 300 DT40 wild type cells in 5 uL/well were dispensed into white, solid-bottom 1536-well plates using a Multidrop Combi (ThermoFisher Scientific, Waltham, MA) dispenser. After the assay plates were incubated at 37 C/5% CO2 for approximately 0.5 hour, 23 nL of compounds dissolved in DMSO, positive controls or DMSO only was transferred into the assay plate by a pintool work station (Kalypsys, San Diego, CA). The assay plates were incubated at 37 C/5% CO2 for 40 hours. After 5 uL per well of CellTiter-Glo reagent was added into each well of the assay plates, the plates were incubated for 30 min at room temperature and the luminescence intensity of the plates was measured using a ViewLux (PerkinElmer, Shelton, CT) plate reader.
# % is scaled to controls: 0 for no effect and ±100 for the full control effect; potency is read from the fitted curve at half-maximal effect.
SMILES,"activity change, negative = cytotoxicity",Potency
C=C(C)C(=O)OC,3.05% (inactive),–
O=c1[nH]c(=O)c2[nH]c(=O)[nH]c2[nH]1,–,inactive
Nc1ccc(S(=O)(=O)Nc2ccccn2)cc1,5.64% [at 31.4 µM] (inactive),–
FC(F)(F)c1ccc(Cl)cc1Cl,-7.88% (inactive),–
CCC1COC(=O)O1 (stereo not given),16.2% (inactive),–
CCNC(=O)/C=C/c1cccc(Br)c1,0.199% (inactive),–
CCNC(=O)NCCCOc1cccc(CN2CCCCC2)c1,-16.6% (inactive),–
COCC(=O)Nc1c(I)c(C(=O)NCC(O)CO)c(I)c(C(=O)N(C)CC(O)CO)c1I (stereo not given),11.9% [at 31.4 µM] (inactive),–
CC(C)CCC(=O)CCC(C)C,–,68.6 µM (active)
Cc1ncc([N+](=O)[O-])n1CC(O)CCl (stereo not given),-0.511% [at 31.4 µM] (inactive),–
C=CCOc1c(Br)cc(Br)cc1Br,18.4% (inactive),–
CNC(=O)NC,0.305% [at 95 µM] (inactive),–
CC(=O)OCCCc1ccccc1,0.95% (inactive),–
CC(C)C(=O)c1ccccc1,0.715% (inactive),–
OCCCCCCCl,18.3% [at 95 µM] (inactive),–
CCCO,20.4% (inactive),–
CCOC(=O)CCc1ccccc1,21.4% (inactive),–
NC(Cc1c[nH]c2ccccc12)C(=O)O (stereo not given),22.6% (inactive),–
CCN(CCC#N)c1ccccc1,4.85% (inactive),–
CCCCOC(=O)C(=O)OCCCC,-14.9% (inactive),–

SMILES,"activity change, negative = cytotoxicity",Potency
O=C(c1ccc2c(c1)C(=O)OC2=O)c1ccc2c(c1)C(=O)OC2=O,-1.98% (inactive),–
C=C(C)[C@@H]1CC[C@@H](C)C[C@@H]1O,-1.55% (inactive),–
COc1ccc(OC)c(NC(=O)CC(C)=O)c1,12.2% (inactive),–
C1CCN2C[C@@H]3C[C@@H](CN4CCCC[C@@H]34)[C@H]2C1,-0.523% [at 31.4 µM] (inactive),–
CO[Si](CCCS)(OC)OC,19.3% (inactive),–
CC(=O)/C=C/c1ccco1,5.63% [at 95 µM] (inactive),–
CC(=O)N(CC(O)CO)c1c(I)c(C(=O)NCC(O)CO)c(I)c(C(=O)NCC(O)CO)c1I (stereo not given),15.7% (inactive),–
CCCCCCCCCCCCOC(C)=O,10.8% (inactive),–
CC(=O)c1ccc(OCC(=O)N2CCCCC2)cc1,2.34% (inactive),–
O=C(O)c1ccccc1C(=O)OCc1ccccc1,3.48% (inactive),–
CC(C)COC(=O)/C=C/c1ccccc1,1.11% (inactive),–
Oc1ccccc1Cc1ccccc1O,-7.73% (inactive),–
CCCCCC(=O)OCC,16.4% (inactive),–
CCCC(C)CC (stereo not given),-4.06% (inactive),–
CCCCOC(=O)[C@@H](C)Oc1ccc(Oc2ccc(C(F)(F)F)cn2)cc1,-7.48% [at 95 µM] (inactive),–
Cc1cc(C)cc([N+](=O)[O-])c1,14.2% [at 95 µM] (inactive),–
C=C(C)C(=O)OC1CC(C)CC(C)(C)C1 (stereo not given),14.8% (inactive),–
C=C(C)C(=O)OCCCCCCOC(=O)C(=C)C,-29.5% (inactive),–
CCOC(=O)C(C)(C)C,-1.2% [at 95 µM] (inactive),–
CN(C)CCCNCCC#N,3.13% (inactive),–
